# Experimental data reported in PubChem BioAssay (NCATS).
# Records with an inconclusive call do not appear. The source made the active and inactive calls. Unless noted, calls follow the shape of the dose curve; as a rule, active = well fitted curve in either direction with a large enough effect (not every such curve was filed as active); inconclusive = small, poorly fitted or top-dose-only effect, or another doubt; inactive = flat fitted curve, though single readings scatter.
# Assays:
# [1] = target: Lysosomal acid glucosylceramidase (Homo sapiens) (UniProt P04062); assay: Glucocerebrosidase-p2 (AID 348; in the data active = potency below about 10 µM; also: potency is read from the fitted curve at half-maximal effect); settings: purified GBA, blue fluorogenic substrate, 40 min
# Sequence of Lysosomal acid glucosylceramidase (Homo sapiens) (P04062 whole entry, looked up): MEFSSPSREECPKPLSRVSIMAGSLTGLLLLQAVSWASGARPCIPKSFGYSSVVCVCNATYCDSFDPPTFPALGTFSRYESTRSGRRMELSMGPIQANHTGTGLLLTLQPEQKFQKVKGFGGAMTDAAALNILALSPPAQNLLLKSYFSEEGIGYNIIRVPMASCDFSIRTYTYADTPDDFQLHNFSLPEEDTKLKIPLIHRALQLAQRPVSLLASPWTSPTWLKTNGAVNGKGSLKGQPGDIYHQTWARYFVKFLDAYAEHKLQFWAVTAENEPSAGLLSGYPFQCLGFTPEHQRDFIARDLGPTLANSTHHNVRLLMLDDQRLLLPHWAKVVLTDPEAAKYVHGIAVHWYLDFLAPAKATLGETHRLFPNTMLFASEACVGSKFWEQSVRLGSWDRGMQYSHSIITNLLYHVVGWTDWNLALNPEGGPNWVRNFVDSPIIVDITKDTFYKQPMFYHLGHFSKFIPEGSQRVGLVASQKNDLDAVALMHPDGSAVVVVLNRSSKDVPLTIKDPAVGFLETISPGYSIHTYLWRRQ
# In short: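 Compounds titrated from 0.6 nM upwards against 0.2 nM enzyme in pH 5.9 citric acid/KH2PO4, taurocholate, tween-20; blue fluorogenic substrate 80 uM, 40 min room temperature, stopped and read Ex 365/Em 440 for AC50.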
# [2] = target: Glucocorticoid receptor (Homo sapiens) (UniProt P04150); assay: GR-GFP Redistribution (AID 450;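 active = compounds whose dose series gives a full or clear partial fitted curve of increased nuclear translocation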; also: potency is read from the fitted curve at half-maximal effect); settings: U2OS GR-GFP nuclear translocation, laser cytometry, 2 h
# Sequence of Glucocorticoid receptor (Homo sapiens) (P04150 whole entry, looked up, the tested form may be a part): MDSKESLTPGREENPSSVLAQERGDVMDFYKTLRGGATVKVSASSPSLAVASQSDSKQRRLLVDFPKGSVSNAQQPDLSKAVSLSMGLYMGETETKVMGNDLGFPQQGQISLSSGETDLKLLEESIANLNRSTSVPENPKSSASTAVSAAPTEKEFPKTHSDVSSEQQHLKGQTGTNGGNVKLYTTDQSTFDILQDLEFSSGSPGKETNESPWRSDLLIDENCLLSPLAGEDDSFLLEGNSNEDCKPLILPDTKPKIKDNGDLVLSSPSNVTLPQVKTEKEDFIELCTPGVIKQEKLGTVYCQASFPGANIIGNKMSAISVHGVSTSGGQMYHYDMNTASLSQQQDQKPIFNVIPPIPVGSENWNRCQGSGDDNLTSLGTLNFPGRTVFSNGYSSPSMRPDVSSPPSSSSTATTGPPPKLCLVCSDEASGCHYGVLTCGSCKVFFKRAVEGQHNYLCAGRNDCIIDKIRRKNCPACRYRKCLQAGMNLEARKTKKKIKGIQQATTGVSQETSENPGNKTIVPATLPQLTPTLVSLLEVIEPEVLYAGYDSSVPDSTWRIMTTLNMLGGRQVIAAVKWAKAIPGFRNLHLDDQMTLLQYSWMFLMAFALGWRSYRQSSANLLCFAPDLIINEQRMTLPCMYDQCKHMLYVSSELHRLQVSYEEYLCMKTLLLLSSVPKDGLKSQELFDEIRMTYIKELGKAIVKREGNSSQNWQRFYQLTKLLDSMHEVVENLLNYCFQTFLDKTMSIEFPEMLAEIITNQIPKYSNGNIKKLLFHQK
# [3] = target: Glucocorticoid receptor (Homo sapiens) (UniProt P04150); assay: GR-EFC Redistribution (AID 451; calls by dose curve; also: potency is read from the fitted curve at half-maximal effect); settings: CHO-K1 GR-EFC translocation, beta-gal luminescence, 2 h
# In short: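 Translocation of GR-ED fusion to nuclear EA restores b-gal, read by luminescence after 1 h room-temperature detection. Engineered CHO-K1 biosensor cells, 1,000/well, exposed 2 h at 37 C to titrations up to 46 uM final.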
# [4] = target: Mitogen-activated protein kinase 10 (Mus musculus) (UniProt Q61831); assay: JNK3 AlphaScreen Assay (AID 530);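 also: kinase came from lysate of stimulated human HepG2 cells; signal reports phosphorylation of biotinylated GST-cJun 1-79 at Ser73 with 10 µM ATP; % is scaled to controls: 0 for no effect and ±100 for the full control effect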
# In short: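 Room-temperature AlphaScreen kinase assay; pre-activated HepG2 lysate as JNK3 source, biotin-GST-cJun(1-79) substrate, 10 uM ATP, compound 15 min preincubation.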
# [5] = qHTS Assay for Lipid Storage Modulators (AID 1519; calls by dose curve); settings: Drosophila S3 cells, BODIPY lipid droplet/cell ratio, laser cytometry, cells loaded with oleic acid; for activity change, negative = inhibition: at 57.5 µM (top of the series)
# In short: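 Cells seeded at 5,000 per well were treated with compounds over a concentration series and loaded with oleic acid (400 uM, as added). Lipid droplet fluorescence (488 nm excitation, 500-530 nm channel) was read by laser-scanning cytometry and normalized to 20 uM Triacsin C.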
# [6] = target: Dual specificity protein kinase CLK4 (Homo sapiens) (UniProt Q9HAZ1); assay: qHTS Assay for Inhibitors of CDC-like Kinase 4 (Kinase-Glo Assay) (AID 1770; active = well fitted curve in the direction sought with a large enough effect; an effect the other way counts as inactive or inconclusive; also: % is scaled to controls: 0 for no effect and ±100 for the full control effect; nearly all actives have a fitted effect of over 65% in size)
# Sequence of Dual specificity protein kinase CLK4 (Homo sapiens) (Q9HAZ1 whole entry, looked up): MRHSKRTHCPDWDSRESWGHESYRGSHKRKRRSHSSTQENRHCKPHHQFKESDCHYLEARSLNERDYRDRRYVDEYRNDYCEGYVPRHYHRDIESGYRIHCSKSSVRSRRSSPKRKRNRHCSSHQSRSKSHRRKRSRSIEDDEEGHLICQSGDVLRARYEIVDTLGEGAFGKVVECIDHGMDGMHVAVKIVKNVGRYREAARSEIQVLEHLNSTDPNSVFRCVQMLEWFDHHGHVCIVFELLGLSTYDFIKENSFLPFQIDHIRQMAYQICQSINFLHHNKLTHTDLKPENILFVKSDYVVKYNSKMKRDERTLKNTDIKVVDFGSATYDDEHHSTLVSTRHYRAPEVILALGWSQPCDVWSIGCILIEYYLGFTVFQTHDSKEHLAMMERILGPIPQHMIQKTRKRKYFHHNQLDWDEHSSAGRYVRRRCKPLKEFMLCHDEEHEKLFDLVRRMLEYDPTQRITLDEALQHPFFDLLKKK
# In short: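 Readout: Kinase-Glo luminescence from ATP left after a 4.5 h room-temperature reaction of 25 nM Clk4 with 100 uM RS peptide and 1 uM ATP (final). Buffer: 25 mM Tris pH 7.5, 10 mM MgCl2.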
# [7] = target: Dual specificity protein kinase CLK4 (Homo sapiens) (UniProt Q9HAZ1); assay: qHTS Assay for Inhibitors of CDC-like Kinase 4 (ADP-Glo Assay) (AID 1771; active = well fitted curve in the direction sought with a large enough effect; an effect the other way counts as inactive or inconclusive; also: % is scaled to controls: 0 for no effect and ±100 for the full control effect; nearly all actives have a fitted effect of over 70% in size)
# In short: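 Clk4 (25 nM) was incubated 1 hr at room temperature with 100 uM RS repeat peptide and 1 uM ATP in buffer with 2 mM MgCl2, 0.5 mM EGTA, 2.5 mM DTT. ADP formed was quantified by ADP-Glo luminescence.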
# [8] = target: Dual specificity protein kinase CLK4 (Homo sapiens) (UniProt Q9HAZ1); assay: qHTS Assay for Inhibitors of CDC-like Kinase 4 (ADP-FP Assay) (AID 1795; active = well fitted curve in the direction sought with a large enough effect; an effect the other way counts as inactive or inconclusive;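 also: recombinant human CLK4 phosphorylating RS repeat peptide at 1 µM ATP; % is scaled to controls: 0 for no effect and ±100 for the full control effect; nearly all actives have a fitted effect of over 60% in size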)
# In short: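 FP readout: Orange Transcreener ADP2 tracer (4 nM) plus ADP antibody, read after 30 min at room temperature. Kinase step: 6.25 nM Clk4, 100 uM RS peptide, 1 uM ATP, pH 7.5, 1 h.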
# [9] = target: Ubiquitin carboxyl-terminal hydrolase 1 (Homo sapiens) (UniProt O94782); assay: Inhibitors of USP1/UAF1: Pilot qHTS (AID 504865; active = well fitted curve in the direction sought with a large enough effect; an effect the other way counts as inactive or inconclusive;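 also: rhodamine fluorescence freed from ubiquitin-rhodamine substrate followed over time; top concentration of the series differs between compounds; % is scaled to controls: 0 for no effect and ±100 for the full control effect; nearly all actives have a fitted effect of over 35% in size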)
# Sequence of Ubiquitin carboxyl-terminal hydrolase 1 (Homo sapiens) (O94782 whole entry, looked up): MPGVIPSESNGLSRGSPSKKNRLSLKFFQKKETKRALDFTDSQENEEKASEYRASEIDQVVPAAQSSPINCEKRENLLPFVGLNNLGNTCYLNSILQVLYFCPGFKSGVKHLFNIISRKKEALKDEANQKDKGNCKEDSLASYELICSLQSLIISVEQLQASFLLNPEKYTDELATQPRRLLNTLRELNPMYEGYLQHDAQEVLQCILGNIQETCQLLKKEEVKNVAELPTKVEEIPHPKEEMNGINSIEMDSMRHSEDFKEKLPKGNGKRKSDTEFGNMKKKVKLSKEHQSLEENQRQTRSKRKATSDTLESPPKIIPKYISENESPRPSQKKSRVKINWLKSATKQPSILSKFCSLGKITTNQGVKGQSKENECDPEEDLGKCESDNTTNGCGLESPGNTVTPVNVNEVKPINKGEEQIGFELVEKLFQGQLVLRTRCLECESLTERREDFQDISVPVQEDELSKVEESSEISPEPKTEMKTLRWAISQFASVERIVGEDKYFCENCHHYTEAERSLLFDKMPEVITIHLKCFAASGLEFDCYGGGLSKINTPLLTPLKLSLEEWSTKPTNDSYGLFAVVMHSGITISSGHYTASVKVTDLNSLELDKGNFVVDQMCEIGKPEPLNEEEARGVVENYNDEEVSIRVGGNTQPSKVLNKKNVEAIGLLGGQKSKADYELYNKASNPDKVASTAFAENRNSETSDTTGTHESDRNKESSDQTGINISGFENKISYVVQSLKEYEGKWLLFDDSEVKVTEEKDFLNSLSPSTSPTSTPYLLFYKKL
# In short: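 1nM USP1/UAF1 + cpd, 15 min RT; start w/ Ub-Rho 150nM final; kinetic FL 480/540 nm, 6 reads q60 s. Buffer 50mM HEPES pH 7.8, 0.5mM EDTA, 1mM TCEP, 0.01% Tween-20, 0.1 mg/ml BSA.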
# [10] = Confirmatory qHTS for small molecule stabilizers of the endoplasmic reticulum resident proteome: Secreted ER Calcium Modulated Protein (SERCaMP) assay (AID 1508628; active = well fitted curve in the direction sought with a large enough effect; an effect the other way counts as inactive or inconclusive; also: nearly all actives have a fitted effect of over 40% in size; also: potency is read from the fitted curve at half-maximal effect)
# In short: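 We seeded SH-SY5Y-GLuc-SERCaMP cells, added compounds (three concentrations in the primary run, eleven up to 76.6 uM in confirmation), incubated 16 h, depleted ER calcium with thapsigargin, and read luciferase 4 h later.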
# [11] = target: Cytochrome P450 1A2 (Homo sapiens) (UniProt P05177); assay: p450-cyp1a2 (AID 410; calls by dose curve; also: potency is read from the fitted curve at half-maximal effect)
# Sequence of Cytochrome P450 1A2 (Homo sapiens) (P05177 whole entry, looked up): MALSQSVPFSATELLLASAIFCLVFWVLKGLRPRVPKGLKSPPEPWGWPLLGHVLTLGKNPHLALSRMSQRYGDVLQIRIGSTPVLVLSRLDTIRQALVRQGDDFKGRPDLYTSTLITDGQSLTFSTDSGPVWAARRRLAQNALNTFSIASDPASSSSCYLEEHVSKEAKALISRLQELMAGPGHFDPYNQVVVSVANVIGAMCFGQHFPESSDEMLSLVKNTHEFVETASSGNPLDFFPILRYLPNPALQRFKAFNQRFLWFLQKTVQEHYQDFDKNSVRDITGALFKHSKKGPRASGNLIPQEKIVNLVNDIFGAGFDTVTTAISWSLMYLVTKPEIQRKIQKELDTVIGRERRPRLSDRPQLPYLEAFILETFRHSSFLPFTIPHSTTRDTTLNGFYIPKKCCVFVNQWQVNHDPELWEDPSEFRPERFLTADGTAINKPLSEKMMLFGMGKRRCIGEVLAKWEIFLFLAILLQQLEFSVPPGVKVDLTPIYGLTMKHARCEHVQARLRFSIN
# In short: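 Human CYP1A2 (20nM) demethylated Luciferin-ME at its Km (100uM) in 100mM KPO4. After 10 min compound preincubation, NADPH regeneration ran the reaction 60 min at room temperature. Luciferin was read by luminescence, normalized to 57 uM furafylline.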
# [12] = NFAT Signaling Pathway (AID 444); settings: Jurkat NFAT-bla M1, carbachol, beta-lactamase ratio, 5 h; at 7.69 µM (top of the series) unless noted;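 also: carbachol stimulus at about its EC50 of 1 µM final; % is scaled to controls: 0 for no effect and ±100 for the full control effect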
# In short: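 Read-out: CCF4 FRET ratio (460 nm/530 nm) after 1 h RT dye loading, used for %activity and AC50 from titration series. Cells: Jurkat NFAT-β-lactamase/M1 line, treated with compound plus 1 uM carbachol for 5 h, 37 °C.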
# [13] = Stat Signaling Pathway (AID 446); settings: ME-180 SIE beta-lactamase reporter, IL-6 stimulated, 5 h; at 7.69 µM (top of the series) unless noted;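 also: ME-180 cervical cancer cells given 40 pM IL-6 alongside compound; SIE-controlled beta-lactamase reporter measured as 460/530 nm FRET emission ratio; % is scaled to controls: 0 for no effect and ±100 for the full control effect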
# In short: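 ME-180 cells carrying a SIE-driven beta-lactamase reporter are stimulated with 40 pM IL-6 for 5 h at 37C in the presence of compound. The 460/530 nm FRET substrate ratio is read after 2.5 h at RT. Data are normalised to 300 pM IL-6 and to 125 nM JAK inhibitor controls.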
# [14] = target: Cytochrome P450 3A4 (Homo sapiens) (UniProt P08684); assay: qHTS Assay for Activators of Cytochrome P450 3A4 (AID 885; active = well fitted curve in the direction sought with a large enough effect; an effect the other way counts as inactive or inconclusive; also: nearly all actives have a fitted effect of over 65% in size)
# Sequence of Cytochrome P450 3A4 (Homo sapiens) (P08684 whole entry, looked up): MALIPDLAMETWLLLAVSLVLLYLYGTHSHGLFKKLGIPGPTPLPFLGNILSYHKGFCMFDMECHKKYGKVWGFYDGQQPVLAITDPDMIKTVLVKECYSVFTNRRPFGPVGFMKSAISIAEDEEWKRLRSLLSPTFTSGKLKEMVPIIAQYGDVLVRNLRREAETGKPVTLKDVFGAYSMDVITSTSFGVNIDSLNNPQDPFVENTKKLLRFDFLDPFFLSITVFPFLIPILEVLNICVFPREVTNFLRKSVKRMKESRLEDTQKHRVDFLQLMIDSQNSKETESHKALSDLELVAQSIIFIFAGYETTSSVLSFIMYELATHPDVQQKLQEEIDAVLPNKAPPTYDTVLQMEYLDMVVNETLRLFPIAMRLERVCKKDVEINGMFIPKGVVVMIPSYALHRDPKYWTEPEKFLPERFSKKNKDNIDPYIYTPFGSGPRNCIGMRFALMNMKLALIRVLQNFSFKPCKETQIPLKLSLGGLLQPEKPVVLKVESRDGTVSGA
# In short: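 Human CYP3A4 (20 nM) with Luciferin-PPXE at 25 uM (its KM) in 200 mM KPO4; 10 min compound preincubation, then NADPH regeneration and 60 min reaction at RT. Luciferin read by luminescence; normalized to 57 uM ketoconazole full inhibition.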
# [15] = target: 3',5'-cyclic-AMP phosphodiesterase 4B (Homo sapiens) (UniProt Q07343); assay: qHTS Assay for Inhibitors of PDE-IV (AID 607; active = well fitted activation curve with a large enough effect in the main read-out, with a control signal flat, not every such curve was filed as active; also: % of control where 0% means no effect)
# Sequence of 3',5'-cyclic-AMP phosphodiesterase 4B (Homo sapiens) (Q07343 whole entry, looked up): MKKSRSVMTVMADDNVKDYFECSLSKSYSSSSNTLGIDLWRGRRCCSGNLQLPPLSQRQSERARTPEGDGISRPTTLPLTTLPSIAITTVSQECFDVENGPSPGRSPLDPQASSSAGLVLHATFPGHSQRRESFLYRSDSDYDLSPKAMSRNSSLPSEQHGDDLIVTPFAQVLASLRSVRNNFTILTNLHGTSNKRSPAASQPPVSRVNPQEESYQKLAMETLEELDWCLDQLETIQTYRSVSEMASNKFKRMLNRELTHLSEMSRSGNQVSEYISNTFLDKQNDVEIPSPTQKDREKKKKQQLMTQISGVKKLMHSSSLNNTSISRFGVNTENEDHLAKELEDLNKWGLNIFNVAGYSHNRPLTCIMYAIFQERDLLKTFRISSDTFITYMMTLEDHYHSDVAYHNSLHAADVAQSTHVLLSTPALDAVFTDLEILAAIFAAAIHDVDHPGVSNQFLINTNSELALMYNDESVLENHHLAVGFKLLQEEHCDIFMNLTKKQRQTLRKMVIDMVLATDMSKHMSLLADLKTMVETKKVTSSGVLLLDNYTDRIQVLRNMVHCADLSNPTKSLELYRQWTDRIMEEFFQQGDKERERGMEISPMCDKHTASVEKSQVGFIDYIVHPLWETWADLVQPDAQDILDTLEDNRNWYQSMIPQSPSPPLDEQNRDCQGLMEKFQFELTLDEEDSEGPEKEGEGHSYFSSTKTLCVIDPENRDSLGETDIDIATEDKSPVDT
# In short: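 HEK293 ACTOne cells with CNG channel (1000/well), endogenous PDE4; membrane potential dye, compounds up to 22.9 uM final. Fluorescence Ex 535/Em 590; RO 20-1724 (100 uM final) as reference.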
# [16] = AP1 Signaling Pathway (AID 357); settings: ME-180 (cervical carcinoma) AP-1-bla reporter, EGF-induced, beta-lactamase ratio, 5 h; at 7.69 µM (top of the series) unless noted;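 also: ME-180 reporter cells stimulated with EGF at its EC50 level; % is scaled to controls: 0 for no effect and ±100 for the full control effect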
# In short: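 Beta-lactamase reporter under AP-1 response element, ME-180 background. Stimulus: EC50 EGF. Compound exposure 5 h, 37 °C. Detection: CCF4, 2.5 h RT, 460/530 nm. Values: AC50 from titration.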
# [17] = measured here: cell count channel max response
# [18] = measured here: lipid channel max response
Compound,Potency [1],Potency [2],Potency [3],outcome [4],"activity change, negative = inhibition [5]","max response [5, 17] [%]","max response [5, 18] [%]",Potency [6],Potency [7],Potency [8],Potency [9],Potency [10],Potency [11],"activity change, negative = inhibition [12]","activity, negative = inhibition [13]",Potency [14],Potency [15],"activity change, negative = inhibition [16]"
CN1CCN(c2ncc3nc(-c4ccccc4)c(=O)n(CCc4ccccc4)c3n2)CC1,> 11.4 µM (inactive),> 9.22 µM (inactive),> 46 µM (inactive),inactive,-1.95% (inactive),-2.1,-5.21,inactive,inactive,inactive,inactive,39.8 µM (active),–,–,–,–,–,–
CN1CCN(c2nc(-c3cccc(C#N)c3)nc3ccccc23)CC1,> 11.4 µM (inactive),–,> 46 µM (inactive),inactive,8.44% (inactive),3.27,7.86,–,–,–,–,12.6 µM (active),1.58 µM (active),-2.42% (inactive),21.4% (inactive),inactive,–,–
O=c1c(-c2ccccc2)nc2cnc(N3CCNCC3)nc2n1Cc1cccs1,> 11.4 µM (inactive),> 9.22 µM (inactive),> 46 µM (inactive),–,–,–,–,–,–,–,–,inactive,–,–,–,–,inactive,–
Cc1ccccc1-c1nc(NC2CCNCC2)c2ccccc2n1,> 11.4 µM (inactive),> 46 µM (inactive),> 46 µM (inactive),inactive,–,–,–,–,–,–,–,31.6 µM (active),20 µM (active),0.36% (inactive),-7.16% (inactive),–,inactive,–
CN1CCN(c2ncc3nc(-c4ccccc4)c(=O)n(-c4ccccc4)c3n2)CC1,> 11.4 µM (inactive),> 9.22 µM (inactive),> 46 µM (inactive),inactive,–,–,–,–,–,–,–,25.1 µM (active),–,–,–,–,inactive,–
N#CCCn1c(=O)c(-c2ccc(Cl)cc2)nc2cnc(OCc3ccccc3)nc21,> 11.4 µM (inactive),> 9.22 µM (inactive),> 46 µM (inactive),inactive,5.27% (inactive),8.68,16.3,–,–,–,–,inactive,2 µM (active),–,1.91% (inactive),–,–,–
O=c1c(-c2cccs2)nc2cnc(N3CCNCC3)nc2n1CCc1ccccc1,> 11.4 µM (inactive),> 9.22 µM (inactive),> 46 µM (inactive),–,–,–,–,inactive,–,inactive,inactive,inactive,–,–,–,–,inactive,82.5% [activator] (active)
COc1cccc(Cn2c(=O)c(C)nc3cnc(N4CCN(C)CC4)nc32)c1,> 11.4 µM (inactive),> 9.22 µM (inactive),> 46 µM (inactive),inactive,-3.34% (inactive),13.5,7.13,inactive,inactive,inactive,inactive,inactive,–,5.99% (inactive),-11.6% (inactive),–,inactive,-0.444% (inactive)
COc1ccc(-c2nc3cnc(N4CCNCC4)nc3n(-c3ccccc3)c2=O)cc1,> 11.4 µM (inactive),> 9.22 µM (inactive),> 46 µM (inactive),inactive,3% (inactive),10.3,4.43,–,–,–,–,inactive,–,–,–,–,inactive,–
COCCn1c(=O)c(CCc2ccccc2)nc2cnc(N3CCN(C)CC3)nc21,> 11.4 µM (inactive),> 9.22 µM (inactive),> 46 µM (inactive),inactive,5.96% (inactive),-2.68,4.85,–,–,–,–,–,–,-7.4% (inactive),-8.57% (inactive),–,inactive,2.87% (inactive)
CN(C)c1ccc(-c2nccc(NCCN3CCOCC3)n2)cc1,> 11.4 µM (inactive),> 46 µM (inactive),> 46 µM (inactive),–,-20.5% (inactive),-10.5,-26.5,–,–,–,inactive,–,1.26 µM (active),7.2% (inactive),11.1% (inactive),inactive,inactive,-7.61% (inactive)
Clc1ccccc1-c1nc(N2CCNCC2)c2ccccc2n1,> 11.4 µM (inactive),> 46 µM (inactive),> 46 µM (inactive),inactive,3.77% (inactive),7.62,12,–,–,–,inactive,12.6 µM (active),2.51 µM (active),-0.528% (inactive),9.64% (inactive),inactive,inactive,-2.1% (inactive)
N#Cc1cccc(-c2nc(N3CCNCC3)c3ccccc3n2)c1,> 11.4 µM (inactive),> 46 µM (inactive),> 46 µM (inactive),inactive,6.61% (inactive),6.46,11.8,–,–,–,inactive,11.2 µM (active),2.51 µM (active),10.9% (inactive),11.7% (inactive),inactive,inactive,5.75% (inactive)
